Assay results as given in PubChem BioAssay (Tox21).
Results filed as inconclusive are left out. Unmarked numbers belong to inactive results. The source made the active and inactive calls. Calls follow the shape of the full dose curve.

These molecules were tested against Thyrotropin receptor (Homo sapiens) (UniProt P16473) (assay: qHTS assay to identify small molecule agonists of the thyroid stimulating hormone receptor (TSHR) signaling pathway (AID 1224843; also: nearly all actives have a fitted effect of over 45% in size)). Conditions: TSHR-HEK293 cells, cAMP HTRF, agonist mode, 30 min; series mostly up to 92.4 µM; activation: at the top concentration.
Sequence of Thyrotropin receptor (Homo sapiens) (P16473 whole entry, looked up): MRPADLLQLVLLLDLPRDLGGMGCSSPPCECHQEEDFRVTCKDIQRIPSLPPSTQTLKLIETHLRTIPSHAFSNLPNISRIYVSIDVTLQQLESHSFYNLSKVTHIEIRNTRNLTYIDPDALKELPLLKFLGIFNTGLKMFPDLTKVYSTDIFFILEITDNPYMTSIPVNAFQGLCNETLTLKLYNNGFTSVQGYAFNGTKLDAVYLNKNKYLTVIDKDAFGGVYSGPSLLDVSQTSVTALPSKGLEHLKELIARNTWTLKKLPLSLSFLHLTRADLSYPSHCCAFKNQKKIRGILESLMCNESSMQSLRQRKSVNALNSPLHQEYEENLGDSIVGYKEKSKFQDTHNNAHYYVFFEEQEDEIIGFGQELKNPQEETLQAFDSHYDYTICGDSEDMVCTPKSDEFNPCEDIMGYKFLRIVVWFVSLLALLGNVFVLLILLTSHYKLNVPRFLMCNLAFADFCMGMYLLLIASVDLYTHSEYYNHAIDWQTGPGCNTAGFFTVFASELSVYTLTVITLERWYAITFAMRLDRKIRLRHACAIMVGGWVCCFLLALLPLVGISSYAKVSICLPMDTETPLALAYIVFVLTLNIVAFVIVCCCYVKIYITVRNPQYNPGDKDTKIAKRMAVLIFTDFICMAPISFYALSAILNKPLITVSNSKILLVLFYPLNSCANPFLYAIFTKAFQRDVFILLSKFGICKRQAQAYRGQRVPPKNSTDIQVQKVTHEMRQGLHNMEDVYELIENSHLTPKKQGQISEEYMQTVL
Excerpt: National Center for Advancing Translational Sciences [NCATS]
NIH Chemical Genomics Center [NCGC]
U.S. Environmental Protection Agency [EPA]
National Institutes of Environmental Health Sciences [NIEHS]
National Toxicology Program [NTP]
U.S. Food and Drug Administration [FDA]
TSHR is the receptor for thyrotropin (thyroid stimulating hormone or TSH), a member of the glycoprotein hormone family. TSH is released by the anterior pituitary gland and is the main regulator of thyroid gland growth and development. Upon binding circulating thyrotropin, a G-protein signal cascade activates adenylyl cyclase and […] cAMP concentration is increased. cAMP is a key second messenger involved extensively in cellular signal transduction pathways associated with the majority of G-protein coupled receptors (GPCRs). The activation of these GPCRs by neurotransmitters, lipids, nucleotides, peptides and hormones results in the activation or the inhibition of plasma membrane-bound adenylate cyclase through heterotrimeric G-proteins. A cell-based TSHR assay was used to screen the Tox21 10K library for compounds that can modulate TSHR in agonist mode.
Tox21 Assay Protocol Summary:
TSHR-Hek293 cells were dispensed at 800 cells/4uL/well in 1536-well white plates using a Multidrop dispenser. […] The plates were incubated at room temperature for 30 min. 2.5 ul/well of cAMP-d2 and 2.5ul/well of anti-cAMP-cryptate was added respectively into the assay plates using a Flying Reagent Dispenser. After 1 hr incubation at room temperature, the fluorescence intensity in the plates was measured using an Envision plate reader. Each test compound was measured at 15 concentrations and in triplicates.
% is scaled to controls: 0 for no effect and ±100 for the full control effect; potency is read from the fitted curve at half-maximal effect.

SMILES	activation	Potency
CCCCN1C(=O)[C@@H]([C@H](O)C2CCCCC2)NC(=O)C12CCN(Cc1ccc(Oc3ccc(C(=O)O)cc3)cc1)CC2	-4.4%	
O=C(Oc1cccc2cccnc12)c1ccccc1	-4.46% [at 42.5 µM]	
CC(NN)c1ccccc1 (stereo not given)	-0.741% [at 19 µM]	
COc1cc(-c2nc(NC(=O)c3cc4cc(C)cc(C)c4n3CC(=O)O)sc2CCC2CCCCC2)c(OC)cc1Cl	7.47%	
Cc1onc(-c2ccccc2Cl)c1C(=O)N[C@@H]1C(=O)N2[C@@H]1SC(C)(C)[C@@H]2C(=O)O	-7.1% [at 42.5 µM]	
CC[C@@]1(O)C(=O)OCc2c1cc1n(c2=O)Cc2c-1nc1ccccc1c2/C=N/OC(C)(C)C	-4.84% [at 42.5 µM]	
O=S1(=O)CC(Cl)(Cl)C(Cl)(Cl)C1		4.86 µM (active)
CN(C)[C@@H]1C(=O)C(C(N)=O)=C(O)[C@@]2(O)C(=O)C3=C(O)c4c(O)cccc4C[C@H]3C[C@@H]12	7.39% [at 42.5 µM]	
CC(C)(C)c1ccc(C(=O)O)cc1	3.35%	
Cc1cccc(N(C)C(=S)Oc2ccc3c(c2)C2CCC3C2)c1 (stereo not given)	-0.754% [at 42.5 µM]	
CC(C)c1ccc2c(c1)CC[C@H]1[C@](C)(CN)CCC[C@]21C	2.36%	
CCc1cc(Cc2cc(CC)cc(C(C)(C)C)c2O)c(O)c(C(C)(C)C)c1	10.4%	
Oc1ccc2cc(SSc3ccc4cc(O)ccc4c3)ccc2c1	17.5%	
CCCCCCCCCCCCc1ccc(O)cc1		27.3 µM (active)
CC(C)C(C)(C)C(C)(C)C(C)(C)S	0.929%	
CCOC(=O)O[C@]1(C(=O)OCCl)CC[C@H]2[C@@H]3CCC4=CC(=O)C=C[C@]4(C)[C@H]3[C@@H](O)C[C@@]21C	0.949% [at 42.5 µM]	
O=C(Nc1cccc(C(F)(F)F)c1)c1cc(Br)cc(Br)c1O	25.3%	
CCC(C)(C)C1CCCCC1OC(C)=O (stereo not given)	0.0964%	
NC(=O)NS(=O)(=O)c1ccc(N)cc1	-0.694% [at 42.5 µM]	
CCCCCCCCOC(=O)c1ccc(O)cc1		inactive

SMILES	activation	Potency
Oc1c(Cl)cc(Cl)c2cccnc12	-8.72% [at 42.5 µM]	
NC(=O)CC[C@@H]1NC(=O)[C@H](Cc2ccccc2)NC(=O)[C@H](Cc2ccc(O)cc2)NC(=O)CCSSC[C@@H](C(=O)N2CCC[C@H]2C(=O)N[C@@H](CCCN=C(N)N)C(=O)NCC(N)=O)NC(=O)[C@H](CC(N)=O)NC1=O	7.26% [at 42.5 µM]	
Clc1ccccc1C(c1ccccc1)(c1ccccc1)n1ccnc1	11.7% [at 42.5 µM]	
Cc1cc(O)c(C(C)(C)C)cc1Sc1cc(C(C)(C)C)c(O)cc1C		9.67 µM (active)
C=C(C)C(=O)OCC[N+](C)(C)C	-8.64%	
O=C(c1ccc(F)cc1)C1CCN(CCn2c(=O)[nH]c3ccccc3c2=O)CC1	-9.39% [at 42.5 µM]	
CCCC(c1cc(C(C)(C)C)c(O)cc1C)c1cc(C(C)(C)C)c(O)cc1C		6.19 µM (active)
CC(=O)OCC(C)OC(C)=O (stereo not given)	1.08%	
O=c1[nH]sc2cc(Cl)ccc12	1.4% [at 42.5 µM]	
[O-][n+]1ccccc1SSc1cccc[n+]1[O-]	15.2% [at 19 µM]	
C/C(=C(/OCCOc1ccc(Cl)cc1)c1ccc(Cl)cc1Cl)n1ccnc1	3.98% [at 42.5 µM]	
CC(C)(C)CC(C)(C)c1ccc(O)c(Cc2ccc(Cl)cc2Cl)c1	1.89% [at 42.5 µM]	
CCCCCOc1ccccc1/C(=C\SC)n1ccnc1		21.1 µM (active)
C1CCCC1	0.716%	
CCOC(=O)/C=C(C)/C=C/C=C(C)/C=C/c1c(C)cc(OC)c(C)c1C	-0.375% [at 42.5 µM]	
Cc1onc(-c2c(Cl)cccc2Cl)c1C(=O)N[C@@H]1C(=O)N2[C@@H]1SC(C)(C)[C@@H]2C(=O)O	0.975% [at 42.5 µM]	
CC(C)=CCOc1ccc(/C=C/C(=O)c2ccc(OCC=C(C)C)cc2OCC(=O)O)cc1	-0.894% [at 42.5 µM]	
CCN(C(=O)c1cc(C)cc(OC[C@H](C)Nc2ccncc2)c1)C(C)C	-22.9% [at 42.5 µM]	
O=C1CCCCCN1SSN1CCCCCC1=O	-1.48%	
ON=C1CCCC1	18.6%	
